Source: PubChem BioAssay (National Center for Advancing Translational Sciences (NCATS))
a7 integrin act: integrin-mediated muscular dystrophy alleviation activation | alpha7betagal myoblasts, beta-gal FDG fluorescence, 48 h | Potency, µM (series often up to 38.3 µM), for inactives: top-dose activation, usual class: activators | 350,000 compounds, 0.064% hits;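 further: potency means the concentration at half of the fitted maximal effect; 100% = response of the positive control SU9516; nearly all actives have a fitted effect of over 60% in size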
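alpha7betagal+/- myoblasts (passage 13, 250/well) treated 48 h at 37C with compounds at 1:260 dilution of DMSO stock. Lysed, then beta-galactosidase activity read as FDG fluorescence (ex 480/em 540) after 30 min, with pre-read for autofluorescence.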
D3 antag: blocks the human D3 dopamine receptor. P35462. D3R cells, DiscoveRx beta-arrestin luminescence, antagonist mode; active compounds read low. max response, negative = inhibition, %. 360,000 compounds, 2.5% hits. AID 652054; in the data active means max response below about -50%; inconclusive means no clear call, values can overlap the other calls; further: on the % scale 0 is the no-effect control and ±100 the full control effect
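Cells expressing the human receptor were seeded at 1500 cells/well, incubated overnight at 37 degrees C in 5% CO2, then exposed to library compounds with dopamine controls for 90 minutes at 37 degrees C before luminescent detection.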
PTHR1 ag: activates the human parathyroid hormone receptor PTHR1. Q03431. HEK293 GP2 PTHR1 cells, GloSensor cAMP luminescence, 1 h. Potency, µM (top dose mostly 115 µM), without a hit: top-dose activation, actives largely listed as activators. 410,000 compounds, 0.075% hits; further: potency means the concentration at half of the fitted maximal effect; nearly all actives have a fitted effect of over 55% in size
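HEK-293-derived GP2 cells expressing PTHR1 and a GloSensor cAMP reporter, 3,000/well, plated overnight, given luciferin plus IBMX (each 0.5 mM as added) for 1 h at 37 °C, then compound for 1 h at 37 °C. Luminescence was read after 15 min at room temperature.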
D3 ag: D3 dopamine receptor (human) agonism | D3R DiscoveRx beta-arrestin cells, luminescence, 90 min | max activation, % | 410,000 compounds, 0.58% hits; in the data active means max activation above about 30%; further: 0% is about no effect
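Agonist mode: compounds and dopamine controls were applied to plated cells for 90 min at 37 degrees C after an overnight attachment at 1500 cells/well. Luminescent read-out followed 30 - 60 minutes at room temperature with DiscoveRx detection reagent.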
CBFb-RUNX1 inh: CBF-beta/RUNX1 interaction disruption. Q01196+Q13951. AlphaScreen CBFb-His/RUNX1-biotin binding, biochemical. Potency, µM (doses to about 59.8 µM), inactives show at the top dose activity, negative = inhibition, hits mostly inhibitors. 230,000 tested, under 10 active. AID 1477; further: % of control where 0% means no effect
Target sequence (Q01196 whole entry, looked up): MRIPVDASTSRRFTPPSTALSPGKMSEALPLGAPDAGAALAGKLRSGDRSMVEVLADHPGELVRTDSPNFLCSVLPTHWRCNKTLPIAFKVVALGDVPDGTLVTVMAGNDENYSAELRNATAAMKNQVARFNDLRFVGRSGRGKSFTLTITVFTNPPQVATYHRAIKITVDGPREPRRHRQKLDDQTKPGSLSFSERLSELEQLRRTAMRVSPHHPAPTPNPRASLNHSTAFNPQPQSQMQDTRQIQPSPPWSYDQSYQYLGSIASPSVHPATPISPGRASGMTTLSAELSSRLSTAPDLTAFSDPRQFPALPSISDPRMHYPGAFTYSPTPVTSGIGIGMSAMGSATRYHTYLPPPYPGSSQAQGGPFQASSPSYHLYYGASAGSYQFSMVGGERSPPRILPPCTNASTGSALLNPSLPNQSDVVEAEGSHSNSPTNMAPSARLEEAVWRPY
Target sequence (Q13951 whole entry, looked up): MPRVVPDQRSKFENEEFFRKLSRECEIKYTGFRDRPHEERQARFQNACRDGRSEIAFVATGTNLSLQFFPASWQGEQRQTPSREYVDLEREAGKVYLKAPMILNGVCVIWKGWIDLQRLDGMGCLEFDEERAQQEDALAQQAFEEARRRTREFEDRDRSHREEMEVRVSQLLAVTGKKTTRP
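Proteins preincubated together for 20 min at RT before compound addition; 15 min later, nickel and streptavidin beads were added and left 90 min prior to AlphaScreen measurement.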
MBNL1-CUG inh: MBNL1-poly(CUG) RNA binding inhibition; Potency, µM (titrated, usually from 57.5 µM), for inactives: at the highest dose activity change, negative = inhibition, actives largely listed as inhibitors; 280,000 compounds, 0.036% hits; Q9NR56; TR-FRET MBNL1-His/biotin-(CUG)12 binding, 665/545 ratio; AID 2675; active means well fitted inhibition curve with a large enough effect in the signal ratio, with a control signal flat, not every such curve was filed as active; inconclusive means small, poorly fitted or top-dose-only effect, or effect the other way, or a change in a side signal; inactive means no such curve, though single readings can be large or run the other way; the % refers to the signal ratio; further: potency means the concentration at half of the fitted maximal effect; on the % scale 0 is the no-effect control and ±100 the full control effect
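TR-FRET between His-tagged MBNL1 and biotin-(CUG)12 RNA, detected with Tb anti-His antibody (0.055 ng/ul) and streptavidin-XL665 (5 nM), 60 min at room temperature. Compounds titrated 92 nM to 58 uM; 665/545 nm ratio normalized to buffer and complex controls.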
Active calls of the source: *; i = inactive; ? = inconclusive; . = no result given; [ ] = remark or other dose. The list is not random: actives were taken first. Their share in the collection is about 2.8%. Unless noted, the call rests on the fitted dose curve; in most records, active means well fitted curve in the direction sought with a large enough effect; inconclusive means small, poorly fitted or top-dose-only effect, or another doubt; inactive means no such curve, though single readings can be large; an effect the other way counts as inactive or inconclusive.

SMILES | a7 integrin act | D3 antag | PTHR1 ag | D3 ag | CBFb-RUNX1 inh | MBNL1-CUG inh
O=C(N/N=C/c1cc(Cl)cc([N+](=O)[O-])c1O)C1CC1 | 21% | -57* | -14% | -19 | -20% | ?
CCc1cccc(NC(=O)C2CCCN2S(=O)(=O)c2ccccc2C(F)(F)F)c1 (stereo not drawn) | -9% | 9 | i | -3 | . | .
Cc1sc2ncnc(N3CCC(C(=O)NNC(=O)COc4ccc(Cl)cc4)CC3)c2c1C | 9% | 49 | -42% | 6 | . | .
Cc1nn2c(=O)cc(COc3ccc(/C=C(\C#N)C(=O)Nc4ccc(F)cc4)cc3)nc2s1 | . | . | i | 78* | . | .
CCN(CC)CCNC(=O)CCc1c(C)nc2c(c(C)nn2-c2ccc(C)c(C)c2)c1C | -79% | ? | i | -2 | . | -18%
c1ccc(CN2CCN(c3nc(-c4ccccc4)nc(-n4ccnc4)n3)CC2)cc1 | -9% | -63* | 25%[57.5 µM] | -39 | -21% | -6%
O=C1C2Sc3[nH]c(=O)sc3C(c3ccccc3)C2C(=O)N1c1ccccc1 (stereo not drawn) | 11% | -66* | i | 1 | -2% | 14%
O=C(Cn1c2c(c(-c3ccccc3Cl)cc1=O)CCC2)NCCCN1CCOCC1 | -13% | 9 | -15% | 17 | -1% | 0%
COc1ccc(CCNC2CCC(c3ccccc3)CC2)cc1 (stereo not drawn) | -23% | -65* | i | -8 | . | -4%
N#CC(C#N)=C1C=CC=CN1/C(=C\c1ccco1)C(=O)c1ccc(Br)cc1 | -58% | -99* | -13% | -11 | 3% | ?
O=C(NCC(c1ccc(Cl)cc1)N1CCCCC1)c1ccccc1F (stereo not drawn) | . | . | -8% | -9 | . | .
CN(CCOc1ccccc1)CC(O)COCc1ccccc1F (stereo not drawn) | -10% | ? | i | -5 | . | -4%
CC(O)(c1ccccc1)c1nc(/C=C/c2ccccc2)cs1 (stereo not drawn) | . | -62* | -31% | -16 | . | .
OCC1(Cc2ccccc2Cl)CCN(C/C=C/c2ccccc2)CC1 | -59% | -78* | i | -20 | -1% | 7%
CCS(=O)(=O)N1CCN(C(C)CCc2ccccc2)CC1 (stereo not drawn) | 27% | -51* | -7%[57.5 µM] | 14 | 12% | -2%
CC1CC(=S)Nc2ccccc2S1 (stereo not drawn) | -3% | -77* | -86% | -2 | -8% | -6%
CCOC(=O)C1CCN(C/C=C/c2ccccc2[N+](=O)[O-])CC1 | -16% | -56* | i | -12 | . | ?
Cn1c(CCN2CCCCC2)nc2cc(NS(=O)(=O)c3ccc(F)cc3)ccc21 | 0% | -66* | ? | -4 | -4% | 2%
Cc1nn(C)c2c1c(-c1ccccc1)cc(=O)n2CC(=O)NC(C)c1ccccc1 (stereo not drawn) | . | . | i | -1 | . | .
COc1ccc(NC(=O)c2csc3c2CCCCC3)cc1 | . | . | -41% | 7 | . | .
CCOc1cc(S(=O)(=O)N2CCN(Cc3ccccc3)CC2)ccc1Br | -22% | ? | i | -5 | 5% | 1%
